About 1,900 (0.58%) of roughly 330,000 compounds were called active. Another 4% or so got no clear call; they are omitted. Rule as the data show it: inconclusive = inhibition above about 70% without an active follow-up result; inactive = below that. Only a sample is shown. Entries with a potency or affinity are not part of this list.
Test: M. tuberculosis growth inhibition, HTS (AID 449762);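 also: bacterial growth assessed after seven days of incubation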
Conditions: M. tuberculosis H37Rv growth inhibition, 7H9 media; at 25 µM; stronger effect = higher value

With O=C(O)C(Cc1c[nH]c2ccccc12)NS(=O)(=O)c1cccc(Cl)c1Cl (stereo not drawn) as the molecule, how does the inhibition read?
Its inhibition is -3.04% (inactive).

For Cc1ccc(NC(=O)CN(C)CC(=O)Nc2sc3c(c2C(N)=O)CCC3)cc1, which inhibition is on record?
The inhibition was 66.6% (inactive).

Which inhibition does the source give for COc1ccc(NC(=O)CN(C)CC(=O)Nc2sc3c(c2C#N)CCC3)cc1 here?
Its inhibition is -8.9% (inactive).

With CC(=O)OC(c1nc2ccccc2c(=O)n1C1CC2(OC1=O)c1ccccc1N1C(=O)C(C)(C)N(O)C12)C(C)C (stereo not drawn) as the molecule, how does the inhibition read?
Its inhibition is -6.29% (inactive).

With Cc1ccc(N2C(=O)NC(=O)/C(=C/C=C/c3ccco3)C2=O)cc1 as the molecule, how does the inhibition read?
Its inhibition is 53.8% (inactive).

With Cc1ccc(N2C(=O)NC(=O)/C(=C\C=C\c3ccco3)C2=O)cc1 as the molecule, how does the inhibition read?
The inhibition was -4.11% (inactive).

With Cc1cc(NC(=O)CSCC(=O)N(C)Cc2ccc(F)cc2)no1 as the molecule, how does the inhibition read?
The inhibition was -22.2% (inactive).

With Fc1ccc(-c2csc3ncnc(Nc4ccc(N5CCOCC5)cc4)c23)cc1 as the molecule, how does the inhibition read?
The inhibition was 28.8% (inactive).

For Cc1ccc(-c2csc3ncnc(Nc4ccc(C(=O)O)cc4)c23)cc1, which inhibition is on record?
Its inhibition is 6.21% (inactive).

For O=C1c2cccc3c([N+](=O)[O-])c(O)cc(c23)C(=O)N1Nc1ccccc1, which inhibition is on record?
The inhibition was -8.23% (inactive).

Which inhibition does the source give for O=C(Nc1ccccc1)NC1CCCCC1 here?
Its inhibition is 7.91% (inactive).

With CCC(=O)N1c2ccc(S(=O)(=O)NCc3ccccc3)cc2CC1C (stereo not drawn) as the molecule, how does the inhibition read?
The inhibition was 3.62% (inactive).

With COc1nc(-c2ccccc2)cc(-c2ccccc2)n1 as the molecule, how does the inhibition read?
Its inhibition is 11.4% (inactive).

With COc1ccc(-c2cc(-c3ccccc3)nc(NN)n2)cc1OC as the molecule, how does the inhibition read?
Its inhibition is 2.81% (inactive).

Which inhibition does the source give for CC(C)Cn1c(SCC(=O)N2CCc3ccccc3C2)nc2cc(Cl)ccc2c1=O here?
The inhibition was -3.67% (inactive).

With CCCCN(CC)CCNC(=O)c1cn(C)c(=O)c2c1c1ccccc1n2C as the molecule, how does the inhibition read?
Its inhibition is -0.73% (inactive).

For Cc1cc(C)n2nc(CCc3ccccc3)nc2n1, which inhibition is on record?
The inhibition was 0.58% (inactive).

For CCCCC(=O)NNC(=S)NC(=O)c1cccc([N+](=O)[O-])c1, which inhibition is on record?
The inhibition was 29% (inactive).

Which inhibition does the source give for CCCCCCCC(=O)NNC(=O)c1ccc([N+](=O)[O-])cc1 here?
The inhibition was 3.14% (inactive).

For COc1ccc2oc(=O)c(C(=O)NCc3ccc(C)cc3)cc2c1, which inhibition is on record?
The inhibition was -2.24% (inactive).

With COc1cc2c(cc1OC)C1=C(C#N)CCC(=O)N1CC2 as the molecule, how does the inhibition read?
The inhibition was 7.82% (inactive).

Which inhibition does the source give for Cc1cc(C)n(-c2nc(Nc3ccccc3)nc(-n3nc(C)cc3C)n2)n1 here?
Its inhibition is 15.3% (inactive).

With CNc1nc(C)nc(-n2nc(C)cc2C)n1 as the molecule, how does the inhibition read?
Its inhibition is -0.69% (inactive).

Which inhibition does the source give for Cc1cccc(NC(=O)COC(=O)Cc2cccs2)c1C here?
Its inhibition is 4.38% (inactive).

Which inhibition does the source give for Cc1ccc(C)c(N2CN(CCC3=CCCCC3)CNC2=S)c1 here?
Its inhibition is -4.98% (inactive).

For C[C@@H]1O[C@@H](O[C@H]2[C@H](Oc3cc(O)c4c(c3)OC(c3ccc(O)cc3)CC4=O)O[C@H](CO)[C@@H](O)[C@@H]2O)[C@H](O)[C@H](O)[C@H]1O (stereo partly drawn), which inhibition is on record?
Its inhibition is -2.06% (inactive).

Which inhibition does the source give for C[C@@H]1O[C@@H](O[C@H]2[C@H](Oc3cc(O)c4c(c3)O[C@H](c3ccc(O)cc3)CC4=O)O[C@H](CO)[C@@H](O)[C@@H]2O)[C@H](O)[C@H](O)[C@H]1O here?
The inhibition was -0.33% (inactive).

Which inhibition does the source give for CCCCc1nc2cc(C(=O)N3CCCCC3CCNC(C)=O)ccc2o1 (stereo not drawn) here?
Its inhibition is 7.94% (inactive).

For CCC(CC)c1nnc(NC(=O)c2cc([N+](=O)[O-])ccc2N2CCOCC2)s1, which inhibition is on record?
Its inhibition is 5.48% (inactive).

With CCN1CCN(C(=S)NC(=O)/C=C/c2cccs2)CC1 as the molecule, how does the inhibition read?
The inhibition was -0.91% (inactive).

For O=C(NCCC1=CCCCC1)NC1CCCCC1, which inhibition is on record?
Its inhibition is 7.21% (inactive).

For NC(=O)NCCC1=CCCCC1, which inhibition is on record?
Its inhibition is 7.39% (inactive).

With O=C1N[C@@H](Cc2c[nH]c3ccccc23)COC(=O)[C@@H](Cc2ccc(F)cc2)C/C=C\C[C@H]1CC(=O)N(CCO)Cc1ccccc1 as the molecule, how does the inhibition read?
Its inhibition is 4.64% (inactive).

Which inhibition does the source give for COc1ccc(C(CNC(=O)c2ccc(Br)o2)N2CCN(C)CC2)cc1 (stereo not drawn) here?
Its inhibition is 2.14% (inactive).

For CC(OC(=O)COc1ccccc1Cc1ccccc1)C(=O)N(C)c1ccccc1 (stereo not drawn), which inhibition is on record?
Its inhibition is -4.05% (inactive).

For CC(=O)Nc1ccc(NC(=O)C(C)OC(=O)COc2ccc(Nc3ccccc3)cc2)cc1 (stereo not drawn), which inhibition is on record?
The inhibition was 40.1% (inactive).

Which inhibition does the source give for CN(CC(=O)Nc1ccc(Cl)cc1)C(=O)C1=COCCO1 here?
The inhibition was -13.8% (inactive).

With Cc1ccc(NS(=O)(=O)c2c(C)[nH]c(C)c2C(=O)N2CCCC2)cc1 as the molecule, how does the inhibition read?
Its inhibition is 2.46% (inactive).

For N#C/C(=N/Nc1ccccc1[N+](=O)[O-])C(N)=S, which inhibition is on record?
Its inhibition is -5.6% (inactive).

For Oc1ccccc1N=N/C(=N/Nc1ccccc1O)c1ccccc1, which inhibition is on record?
Its inhibition is 10.4% (inactive).

For COc1ccc(-c2nc(CN3CCCCC3c3cccnc3)c(C)o2)c(F)c1 (stereo not drawn), which inhibition is on record?
Its inhibition is 3.24% (inactive).

With c1ccc(Oc2cccc(OCCCCN3CCCC3)c2)cc1 as the molecule, how does the inhibition read?
The inhibition was 1.38% (inactive).

For CN1CCN(C(=O)c2cnn3c2NC(c2ccccc2)CC3C(F)(F)F)CC1 (stereo not drawn), which inhibition is on record?
The inhibition was -19.6% (inactive).

For CCN(CC)CCCN(Cc1cc2cc3c(cc2[nH]c1=O)OCO3)C(=S)Nc1ccccc1OC, which inhibition is on record?
Its inhibition is -4.51% (inactive).

Which inhibition does the source give for C[n+]1nc(Nc2ccccc2)sc1-c1ccc(O)cc1 here?
The inhibition was 4.57% (inactive).

Which inhibition does the source give for CCc1ccc(Nc2n[n+](-c3ccccc3)c(-c3ccc(C(=O)O)cc3)s2)cc1 here?
The inhibition was 4.87% (inactive).

For O=C(NCc1cccs1)c1cc(S(=O)(=O)N2CCOCC2)ccc1N1CCCC1, which inhibition is on record?
Its inhibition is 5.48% (inactive).

For Cc1ccccc1CN1CCN(c2ccc(S(=O)(=O)N3CCCC3)cn2)CC1, which inhibition is on record?
Its inhibition is -6.22% (inactive).

With COC(=O)C1C(=O)C2=C(CC1C)NC(C)=C(C(=O)OC(C)C)C2c1ccc(C)o1 (stereo not drawn) as the molecule, how does the inhibition read?
The inhibition was 2.94% (inactive).

Which inhibition does the source give for COc1cc(OC)cc(-n2nnnc2SCC(=O)N2CCCC2)c1 here?
The inhibition was -5.03% (inactive).

Which inhibition does the source give for COc1ccc(-n2nnnc2S(=O)(=O)Cc2ccc(C(=O)O)cc2)cc1 here?
Its inhibition is -3.99% (inactive).

With CCCCn1c(C)c(C(=O)O)c2cc(OC)c3ccccc3c21 as the molecule, how does the inhibition read?
Its inhibition is 17.8% (inactive).

Which inhibition does the source give for COc1cc(C(=O)NCCc2cn3ccc(C)cc3n2)cc(OC)c1OC here?
The inhibition was -5.75% (inactive).

With CN=c1scc(-c2cccs2)n1/N=C/c1ccccc1O as the molecule, how does the inhibition read?
Its inhibition is -8.02% (inactive).

For CN=c1scc(-c2ccccc2F)n1/N=C/c1ccc[nH]1, which inhibition is on record?
The inhibition was 67.8% (inactive).

For C[C@H](CO)N1C[C@H](C)[C@@H](CN(C)Cc2ccc(C(=O)O)cc2)Oc2c(NS(=O)(=O)c3ccc(F)cc3)cccc2C1=O, which inhibition is on record?
Its inhibition is -2.1% (inactive).

With O=C(NCc1nnc(SCC(=O)N2CCOCC2)o1)c1c(F)cccc1Cl as the molecule, how does the inhibition read?
Its inhibition is -6.01% (inactive).

Which inhibition does the source give for COc1cccc(OCC(=O)N(C)Cc2nc(-c3cccc(C)c3)no2)c1 here?
Its inhibition is 1.4% (inactive).

Which inhibition does the source give for COc1ccc(O)c(C(=O)c2cnn(C(=O)c3cccc(S(=O)(=O)N4CCOCC4)c3)c2)c1 here?
Its inhibition is -2.2% (inactive).

Which inhibition does the source give for CCN(CC(=O)NCc1cccs1)C(=O)c1ccc(-c2ccc(F)cc2)o1 here?
Its inhibition is -1.53% (inactive).

With CCN(CC(=O)NCc1cccs1)C(=O)c1ccc(C)o1 as the molecule, how does the inhibition read?
The inhibition was 2.46% (inactive).

Which inhibition does the source give for CCOc1ccc(S(=O)(=O)N2CCN(C(=O)CN3C(=O)NC4(CCCC4)C3=O)CC2)cc1 here?
Its inhibition is -3.03% (inactive).

With Cc1oc(C(=O)Nc2ccc(C(=O)O)cc2)cc1COc1ccccc1 as the molecule, how does the inhibition read?
The inhibition was -2.76% (inactive).

Which inhibition does the source give for Cc1ccc(OCc2cc(C(=O)Nc3ccccc3)oc2C)cc1 here?
Its inhibition is 0.92% (inactive).

With COc1ccc(CCNC(=O)c2cc(C(C)C)on2)cc1OC as the molecule, how does the inhibition read?
Its inhibition is -0.84% (inactive).

With CCc1ccc2c(c1)C(O)(CC(=O)c1cccs1)C(=O)N2 (stereo not drawn) as the molecule, how does the inhibition read?
The inhibition was 10.1% (inactive).

Which inhibition does the source give for Cc1cccc2c1NC(=O)/C2=C\C(=O)c1cccs1 here?
Its inhibition is -9.89% (inactive).

Which inhibition does the source give for N#Cc1c(-c2ccccc2)c(-c2ccccc2)nn(CC(=O)NNC(=O)Nc2ccc(Cl)cc2)c1=O here?
The inhibition was 3.84% (inactive).

For N#Cc1c(-c2ccccc2)c(-c2ccccc2)nn(CC(=O)NNC(=O)Nc2ccccc2)c1=O, which inhibition is on record?
The inhibition was -9.35% (inactive).

Which inhibition does the source give for COc1ccc(NC(=O)C23CC4CC(CC(Cl)(C4)C2)C3)cc1S(=O)(=O)N1CCOCC1 here?
The inhibition was 1.2% (inactive).

For COC(=O)Cc1ccc(NC(=O)c2ccc3c(c2)C(=O)N(Cc2ccco2)C3=O)cc1, which inhibition is on record?
Its inhibition is -5.45% (inactive).

For CCOC(=O)c1c(NC(=O)CC2SC(N)=NC2=O)sc(C)c1C (stereo not drawn), which inhibition is on record?
Its inhibition is 0.41% (inactive).

With O=S(=O)(NCCN1CCCC1)c1ccc(Br)cc1 as the molecule, how does the inhibition read?
The inhibition was 0.37% (inactive).

Which inhibition does the source give for CCOc1ccc(-c2csc(Cn3c(CN4CCN(C)CC4)nc4ccccc4c3=O)n2)cc1 here?
The inhibition was 8.95% (inactive).

For CN1CCN(Cc2nc3ccccc3c(=O)n2Cc2nc(-c3ccc([N+](=O)[O-])cc3)cs2)CC1, which inhibition is on record?
Its inhibition is 3.59% (inactive).

For CCCCN(C(=O)c1ccc(C#N)cc1)c1c(N)n(CCC)c(=O)[nH]c1=O, which inhibition is on record?
Its inhibition is -1.21% (inactive).

Which inhibition does the source give for O=C(CN1CCCCC1)NC(=O)NC1CCCCC1 here?
Its inhibition is -4.76% (inactive).

For COc1cc(O)cc2occ(-c3ccc(O)cc3)c(=O)c12, which inhibition is on record?
Its inhibition is -14.1% (inactive).

For Cc1nnc(SCC(=O)NC2CCCCC2)n1N, which inhibition is on record?
Its inhibition is 3.31% (inactive).

With C=CCn1c(N)cc(=O)nc1SC(C)C(=O)Nc1ccc(C(=O)OCC)cc1 (stereo not drawn) as the molecule, how does the inhibition read?
Its inhibition is 6.39% (inactive).

Which inhibition does the source give for Cc1ccc(NC(=O)C(C)Sc2nc(-c3ccccc3)cc(=O)[nH]2)cc1 (stereo not drawn) here?
Its inhibition is 14% (inactive).

Which inhibition does the source give for CCc1ccccc1NC(=O)C1CCCN(c2nn3c(=O)cc(C)nc3s2)C1 (stereo not drawn) here?
Its inhibition is -6.18% (inactive).

For O=C(COC(=O)c1cc(S(=O)(=O)N2CCOCC2)ccc1F)c1ccccc1, which inhibition is on record?
Its inhibition is 0.68% (inactive).

For O=C(Nc1cccc(NC(=O)c2cc([N+](=O)[O-])ccc2Cl)n1)c1cc([N+](=O)[O-])ccc1Cl, which inhibition is on record?
The inhibition was 10.1% (inactive).

With Cc1sc2ncnc(N3CCC(C(=O)Nc4ccc(C#N)cc4)CC3)c2c1C as the molecule, how does the inhibition read?
Its inhibition is 7.85% (inactive).

Which inhibition does the source give for CCc1cccc(NC(=O)C2CCN(c3ncnc4sc(C)c(C)c34)CC2)c1 here?
Its inhibition is 22.6% (inactive).

Which inhibition does the source give for COc1cc(-c2noc(C)c2C(=O)NCc2ccc(C)o2)cc(OC)c1OC here?
The inhibition was 3.84% (inactive).

Which inhibition does the source give for CC(=O)c1c(C)[nH]c(C(=O)OCC(=O)NCc2cccs2)c1C here?
The inhibition was 7.06% (inactive).

Source: PubChem BioAssay AID449762 (Southern Research Specialized Biocontainment Screening …, 2010)
